Screens (PubChem)
Hits are enriched below; roughly 31% of the tested compounds scored in any of these assays.
CYP2C19 act = activators of human cytochrome P450 2C19; activation factor at 5 µM; AID 1025; recombinant CYP2C19, luciferin-H EGE luminescence; hits give high values; 0 = fully inhibited enzyme, 1 = untreated enzyme; P33261; 96,000 tested, under 10 active;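 active = activation factor of at least 2 at 5 µM in the primary screen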;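 note: 0 = wells with 2.5 mM tranylcypromine and 1 = vehicle-only wells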
Target sequence (P33261 whole entry, looked up): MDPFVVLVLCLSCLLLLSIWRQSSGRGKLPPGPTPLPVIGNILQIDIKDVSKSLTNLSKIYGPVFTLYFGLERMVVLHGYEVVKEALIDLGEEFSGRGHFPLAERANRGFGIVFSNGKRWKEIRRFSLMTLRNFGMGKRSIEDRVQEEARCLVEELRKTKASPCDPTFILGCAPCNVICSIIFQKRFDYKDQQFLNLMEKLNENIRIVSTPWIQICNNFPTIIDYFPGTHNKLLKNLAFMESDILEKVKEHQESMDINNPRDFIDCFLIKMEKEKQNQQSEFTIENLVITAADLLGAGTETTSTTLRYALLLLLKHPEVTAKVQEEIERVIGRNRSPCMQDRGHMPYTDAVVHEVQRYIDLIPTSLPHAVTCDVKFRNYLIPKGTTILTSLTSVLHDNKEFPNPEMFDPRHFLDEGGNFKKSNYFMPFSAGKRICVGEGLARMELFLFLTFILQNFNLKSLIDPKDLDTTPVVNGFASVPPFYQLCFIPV
PLAP act = human PLAP activation | activation fold at 20 µM | purified PLAP enzyme, luminescent substrate read-out; hits give high values | AID 696 | P05187 | actives 1.2% (n = 96,000); in the data active = activation fold above about 2
CYP2C19 inh = inhibitors of human CYP2C19. P33261. CYP2C19 Supersomes, luciferin-H EGE luminescence, 30 min. inhibition, % at 5 µM. actives 21% (n = 96,000). AID 778;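 active = CYP2C19 inhibition above a set limit at 5 µM in the primary screen, cut at about 50% in these data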;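 note: plate controls were negative control wells for no effect and 2.5 mM tranylcypromine positive control for full effect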
CYP2C9 act = activators of human CYP2C9; P11712; recombinant CYP2C9, luciferin-H conversion, luminescence; hits give high values; factor 1 = untreated enzyme, 0 = blocked; activation factor at 5 µM; actives 1.4% (n = 96,000);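 active = activation factor of 2 or more for CYP2C9 at a 5 µM dose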;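 note: 0 = sulfaphenazole-blocked wells and 1 = vehicle-only wells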
CYP2C9 inh = human CYP2C9 inhibition; actives 20% (n = 96,000); CYP2C9 Supersomes, luciferin-H conversion, luminescence; inhibition, % at 5 µM;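 active = blocking of liver enzyme CYP2C9 beyond about 50% at 5 µM, limit read from the data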
Active calls of the source: *; nt = not tested or not shown.

SMILES	CYP2C19 act	PLAP act	CYP2C19 inh	CYP2C9 act	CYP2C9 inh
Cc1ccc(N(CC(=O)N/N=C/c2cccs2)S(C)(=O)=O)cc1Cl	0.5	0.7	47	0.3	69*
COc1cccc(C(N)CC(=O)O)c1 (stereo not drawn)	1.2	0.9	-18	1.2	-22
Cn1c(=O)c2cc(S(=O)(=O)NCCC(=O)NCCc3ccc(Cl)cc3)ccc2n(C)c1=O	0.9	1.2	11	1.2	-23
C=CCn1c(Cc2cccs2)nnc1SCC(=O)Nc1cc(OC)cc(OC)c1	0.2	1.5	79*	0.6	39
Cc1ccc(C)c(NC2=C(Cl)C(=O)OC2OC(=O)c2ccco2)c1 (stereo not drawn)	0.2	1	76*	0.4	58*
CCOC(=O)C1(CC)CC(CSc2nc3ccccc3[nH]2)OC1=O (stereo not drawn)	0.5	1	52*	0.2	82*
O=C(NNC(=O)c1sc2ccccc2c1Cl)Nc1ccc(Cl)cc1	0.8	1	24	1.2	-19
COc1ccc(CCCC(=O)NC2CCCCC2C)c(C)c1 (stereo not drawn)	0.7	1.2	28	1.4	-36
CCn1ncc(C2=NOC(C(=O)Nc3cnn(C45CC6CC(CC(C6)C4)C5)c3)C2)c1C (stereo not drawn)	0.9	1.4	10	0.9	11
CCS(=O)(=O)N1CCN(S(=O)(=O)c2ccccc2)CC1	0.6	0.9	35	0.8	22
CCN(CC)c1ccc2cc(C(=O)Nc3ccccn3)c(=O)oc2c1	0.5	1.1	45	0.4	57*
Cc1ccc(NC(=O)CSc2nnc(Cn3cnc4ccccc43)o2)cc1	0.6	1.3	36	0.4	65*
CCCC(=O)N1c2ccccc2[C@@H](N(C(C)=O)c2ccccc2)C[C@H]1C	0.5	1.8	51*	0.3	73*
C=CCn1c(SCC(=O)NC(=O)NCCC)nnc1C1CCCCC1	0.4	1.1	58*	0.3	66*
CC1(C(=O)NC2CCCCCCC2)CCC(=O)N1CCN1CCOCC1 (stereo not drawn)	1	1	0	0.8	18
O=C(COC(=O)CNS(=O)(=O)c1ccccc1)Nc1ccc(Cl)cn1	1	0.9	4	1	-2
O=C(CN1C(=O)C2C3C=CC(C3)C2C1=O)Nc1nc(SCc2ccc(Cl)cc2)n[nH]1 (stereo not drawn)	0.4	2.3*	60*	0.7	32
Cc1ccccc1NC(=S)NC(=O)c1cc(-c2ccccc2)nc2ccccc12	0.9	1	11	0.5	46
CCC(C)N(CC(=O)NCc1ccc(OC)cc1)C(=O)c1csnn1 (stereo not drawn)	0.8	0.9	19	1.1	-6
CCC(C)(C(=O)NC1CCCCC1)N(C(=O)c1cnccn1)c1c(C)n(C)n(-c2ccccc2)c1=O (stereo not drawn)	1	1.3	-2	1	0
Cc1ccc(NC(=O)Cn2cncc2-c2ccc([N+](=O)[O-])cc2)cc1C	0.8	1.1	24	0.9	7
COc1cc(/C=N/c2oc(-c3ccccc3)cc2C#N)ccc1O	1.1	1.1	-9	0.9	9
Cc1ccc2nsnc2c1S(=O)(=O)N1CCCC1	0.6	1	37	1.3	-33
c1ccc(-c2nc(N3CCCCCC3)nc(-n3ccnc3)n2)cc1	0.8	1.2	22	1	3
CCOC(=O)C1(C)NC(c2ccc(N(C)C)cc2)C2C(=O)N(c3ccc(OC)cc3)C(=O)C21 (stereo not drawn)	0.4	1.1	57*	0.8	22
SMILES	CYP2C19 act	PLAP act	CYP2C19 inh	CYP2C9 act	CYP2C9 inh
O=C(CCC1(C(=O)O)CCC(=O)NC1)NCc1ccccc1 (stereo not drawn)	1	1	3	1	-4
COc1ccc(Cl)cc1NC(=O)CN(C)C1CCCCC1	0.1	0.8	86*	2.3*	-129
O=C(c1ccc(S(=O)(=O)N2CCCCC2)cc1)N1CCCc2ccccc21	0.7	0.9	27	0.2	76*
NS(=O)(=O)c1ccc(CCNc2nc(CN3CCOCC3)nc3sc4c(c23)CCC4)cc1	1	1.6	-4	0.7	34
Cc1ccccc1-n1c(C)nnc1SCC(=O)NCC1CCCO1 (stereo not drawn)	0.9	1	10	1.6	-55
C/C(=N\NC(=O)CC(C)C)c1ccc(Cl)c(Cl)c1	0.9	0.9	8	0.9	9
CCCCCn1c(=O)[nH]c2cc(C(=O)NCCc3ccc(OC)c(OC)c3)ccc2c1=O	0.4	1.2	59*	0.3	70*
CC1(C)Cc2c(C#N)c(N3CCOCC3)nc(Cc3ccccc3)c2CO1	0.1	1.5	93*	0.2	77*
CCOC(=O)c1cccc(S(=O)(=O)N(CCO)Cc2cc3cc(OC)c(OC)cc3[nH]c2=O)c1	1	1.5	3	1	2
CC(C)OCCCNC(=O)c1cc2c(s1)CS(=O)(=O)C2	0.9	1.1	7	1.1	-11
Cc1ccc(NC(=O)CO/N=C(\N)c2nonc2N)cc1	0.3	1.1	70*	0.8	20
Cc1cc(C)c(NC(=O)C(C)Sc2nc3ccc(N4C(=O)c5ccccc5C4=O)cc3s2)c(C)c1 (stereo not drawn)	0.8	1	15	0.9	14
Cc1ccc(C2CC(=O)Nc3cc4c(cc32)OCO4)o1 (stereo not drawn)	0.2	0.8	84*	0.7	26
CCCn1c(SCC(=O)NC(C)C23CC4CC(CC(C4)C2)C3)n[nH]c1=O (stereo not drawn)	1	1.4	0	1.1	-12
CC(=O)Oc1ccc2ccccc2c1C(NC(=O)Cc1ccccc1)c1ccc(Cl)cc1 (stereo not drawn)	0.5	1.1	48	0.4	63*
CCC(CC)C(=O)Nc1cccc(C(=O)Nc2nccs2)c1	1	1	-1	0.8	16
O=C(C1CC1)N1CCc2cc(S(=O)(=O)NCCC3=CCCCC3)ccc21	0.5	1.2	48	1.1	-13
COc1ccccc1N1CCN(C(=O)C(Sc2ccccc2)c2ccccc2)CC1 (stereo not drawn)	0.4	1.4	61*	0.4	59*
CCN(CC(=O)Nc1c(C(=O)OC)[nH]c2ccc(C)cc12)c1ccc2c(c1)OCO2	0.8	1.2	23	0.4	62*
CC(C)n1c(N2CCN(C(=O)Nc3ccccc3)CC2)nc2ccccc21	0.6	1.2	36	0.5	52*
Cc1[nH][nH]c(=O)c1C(c1ccc(-c2ccc(Cl)cc2Cl)o1)c1c(C)[nH][nH]c1=O	0.3	2.7*	74*	0.5	48
Cn1c(NC(=O)c2cc(Br)ccc2Cl)cc(=O)n(C)c1=O	0.4	0.9	59*	0.7	29
COc1cc2cc(C(c3nnnn3C(C)(C)C)N3CCc4ccccc4C3)c(=O)[nH]c2cc1OC (stereo not drawn)	0.3	1.6	65*	0.2	81*
Clc1ccc(Cn2ncc3c(NCc4ccccc4)ncnc32)cc1	1.1	0.9	-9	0.6	40
COc1ccc(CNC(=O)/C=C/c2cc([N+](=O)[O-])ccc2OC(F)F)cc1OC	0.7	1	29	2.1*	-108
Cc1cccc(C)c1OC(=O)CSc1nnc(-c2ccccc2O)o1	0.2	1.1	75*	0.3	67*
CCN(CC)c1ccc(NC(=O)Cn2cc3c(n2)CCC(C)C3)c(C)c1 (stereo not drawn)	0.9	1.3	10	1	-5
Cc1ccc(CN(C#N)c2nc(C)cc(C)n2)cc1	0.6	0.8	44	1.5	-52
